Test results published in PMC12136788.
Substitutions are numbered along the chain they refer to. Over roughly 24,000 sequences, “enrichment r” has its median near 0.99; the highest 2% begin near 3.7. Many of the other results were omitted from the sample, so the highest values are more common in it than they were.

T1: UNK ZnF1-3 (human, UniProt Q9C0B0 31-174)
T1 sequence: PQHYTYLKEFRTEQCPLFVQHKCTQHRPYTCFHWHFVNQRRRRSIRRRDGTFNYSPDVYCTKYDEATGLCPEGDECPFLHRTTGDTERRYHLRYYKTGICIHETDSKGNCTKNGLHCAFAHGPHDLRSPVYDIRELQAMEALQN

B1: chr10:114798999:114799000:-_ENSMUSG00000069520_ENSMUST00000092170|mus_mus|motif|central (ssRNA)
RNA: GGGAGUUCUACAGUCCGACGAUCUCAUCUUUAUAUACCUUUUGCACGUAGUGUCGUCACUAUCUGUCAUGGAAAAUAGAGCGGCGAGCACAUCUUCCACCAACCGAACGACAAAAUAGAAUCGUAAAUCCAAAACGUCUAGUCCAACAGAGGAUUGAGCAUCA
B2: chr1:225977196:225977197:+_ENSG00000143742_ENST00000304786|hu_mus|FALSE|FALSE (ssRNA)
RNA: GGGAGUUCUACAGUCCGACGAUCAUUCCGUUUCCAAAAAUAAAGGUUUUCUAACUGGAAACCCCGACAUUCCUACUCUCUAAAGCAAACUUUAGGACGCAGGCUGGUCUCUCGGCUUUGACAGCUCCAUUACGUAAGUAUAUCCAACAGAGGAUUGAGCAUCA
B3: 29117783_29124966_335_CDS_ENSG00000163811_ENST00000407426|human|control|control (ssRNA)
RNA: GGGAGUUCUACAGUCCGACGAUCUUUUACUGUGCUGUAUAAUAAAAUGCUACCAACUGCUGUGCCAAGAGCCAAUAAGUCAGUCUGGUUACUCAUUCCUACAGCUUCUGAUUUCCUUUUUUUCCUCUGGGGACUUUCCUUGGCCAACAGAGGAUUGAGCAUCA
B4: chr7:141450121:141450122:+_ENSG00000106028_ENST00000265304|hu_mus|hu_hu_hu_mus_True|18_38 (ssRNA)
RNA: GGGAGUUCUACAGUCCGACGAUCUCAUCCGUUCUAUGCCUUUUCUUUUGUCUGGUCACUCAGAAAUAUAAUGUUAUCAGCUAUGAUUGUUGUUGCUUGUCGCCUCACAUUGUUUUUAUCCAUGUAUUCGCCAUAGUCCACUUUCAACAGAGGAUUGAGCAUCA
B5: chr4:115894766:115894767:+_ENSMUSG00000028698_ENSMUST00000030464|mus_hu|mus_mus_mus_hu_True|18_98 (ssRNA)
RNA: GGGAGUUCUACAGUCCGACGAUCUUCCACACGGAAAGUACUUGGGGGUUUUCCAACGGCCAGUACCAGUCCGGCCAAACUACCCGAACAGGGUCCUCCCCCUCUCUCCUACAGAACUAAAGCACCCGCCCCCGAACUUUCAAGCAACAGAGGAUUGAGCAUCA
B6: chr7:140404665:140404666:+_ENSG00000090266_ENST00000247866|hu_hu|hu_hu_hu_mus_False|1_108 (ssRNA)
RNA: GGGAGUUCUACAGUCCGACGAUCUGCGUACAGAGUGCCAGAGAGUUUACAGUGUCAGUCCUCGUCAUCAGGAGGGAUUCCCAGUUCUUCAUCUGUCCACUGUGAAGGAUCUGGAUAUGAAAAGUGACCCAGCACAGCUUCUGACAACAGAGGAUUGAGCAUCA
B7: chr1:39494447:39494448:+_ENSG00000168653_ENST00000372967|hu_mus|hu_hu_hu_mus_False|78_108 (ssRNA)
RNA: GGGAGUUCUACAGUCCGACGAUCGCAUCGACCAGCCUUCUUAUAGGGCUGUUCUGCACUCUGGAUUAUAAAGUGCCGGUCCAGGCUGAUGCCCAGCUUUUUCUGUAUGUCAAGGAAAGGCAUGGCUCUGCAGUGCCCUUGUCACAACAGAGGAUUGAGCAUCA
B8: 114145877_114145997_1367_3pUTR_ENSMUSG00000033545_ENSMUST00000095176|mouse|control|control (ssRNA)
RNA: GGGAGUUCUACAGUCCGACGAUCUUUGCAGUGGACAAUGUCUGUUCCACAGGCCACUACUUAGUGAUUCUUCCCUUUCAGAACCGAGUCUCUGAGAGGUGAGGGAGGUGAGGCUGCUGUAGAGCCUGGCUGGGGGCGCCUCUGCAACAGAGGAUUGAGCAUCA
B9: chr7:130337358:130337359:+_ENSMUSG00000052707_ENSMUST00000094053|mus_mus|FALSE|FALSE (ssRNA)
RNA: GGGAGUUCUACAGUCCGACGAUCACAAGAUUUUUUGACCGGGGAACUGGUUUCCUGAGAACCAUGCUCUUUGAUUUAGGACAGGAAUAGAAAACAGAAGAACAUGGCCAACUGCUGCUCUUUUCCCAGAGAUAGAAGCGUCUUCAACAGAGGAUUGAGCAUCA
B10: chr2:165877891:165877892:+_ENSMUSG00000027678_ENSMUST00000088095|mus_mus|motif|central (ssRNA)
RNA: GGGAGUUCUACAGUCCGACGAUCGAACCUCUGGAUACAUCUUCGGAUUAUGUCUUCAAAGCCAGGCCUCAUGGAAGAUCGGAGUGAGUUUGUAUCUAUAUUGACAACCUUUCCGGAAAGGUCAUGUCUGGUAAUAAAGCUCUCCAACAGAGGAUUGAGCAUCA
B11: chr3:32586495:32586496:-_ENSG00000144635_ENST00000273130|hu_hu|FALSE|FALSE (ssRNA)
RNA: GGGAGUUCUACAGUCCGACGAUCUUUCUGUAAAGAAUCCAAAGCAGUCCAAGGCUUUGACAUGUCAACAACCAGCAUAACUAGAGUAUCCUUCAGAGAUACGGCAUCCAGUGAAAAUUUAAGGAGGCCUUUGUGAUAUAGGUCCAACAGAGGAUUGAGCAUCA
B12: chr13:100193591:100193592:-_ENSMUSG00000052727_ENSMUST00000064762|mus_mus|FALSE|FALSE (ssRNA)
RNA: GGGAGUUCUACAGUCCGACGAUCUUAAACCCUCAGAGUAAAAGAGCAGUGCGAAACAUACGCUUUACAGACGAAAAUAAACUAAAAUGUAAAUUUUGAAAUAAAUAACUAACAUAGAAAAUAAAAUGAGGUCAUUGUUCACUACAACAGAGGAUUGAGCAUCA
B13: chr19:7500544:7500545:-_ENSMUSG00000024758_ENSMUST00000025667|mus_mus|FALSE|FALSE (ssRNA)
RNA: GGGAGUUCUACAGUCCGACGAUCACAGACACGUACACAAUUUCAUUAGUAAUUUUUUCAUCUCUACGAGUCUUUGUUUAAAAAAACAAAACCGAAAAAACCCUCUCAUGUAACACAGAAACCUUUCCAAUUAUUUUAACACAGCAACAGAGGAUUGAGCAUCA
B14: chr13:100193591:100193592:-_ENSMUSG00000052727_ENSMUST00000064762|mus_mus|motif|central (ssRNA)
RNA: B12 RNA with U82G, A83G
B15: 44559432_44560298_1111_3pUTR_ENSMUSG00000032096_ENSMUST00000034607|mouse|control|control (ssRNA)
RNA: GGGAGUUCUACAGUCCGACGAUCACAUUUGGAUGCGUCUGUAGCUGCACCCCUUUCUUAUCUUCAUUUUCUACAUGAAGACGAAUCCGGCCAAAUUUGUCAUCUGAGAUCCUAAGCAUGAUCAUGCCAUGCAACUCCAUAUUCCAACAGAGGAUUGAGCAUCA
B16: chr15:55677894:55677895:-_ENSG00000260916_ENST00000569205|hu_mus|motif|central (ssRNA)
RNA: GGGAGUUCUACAGUCCGACGAUCGGAACAUUCUAGAGUCAGUCCACAGUUGUCACUGGCUGUGGCAGAAUUCACGAUCUCGGUAUCAGAACCCUCAUGAUUGAUGACAGUCCAGCCACAAGAUGAGUCGCUGUCGCUGGAACUCAACAGAGGAUUGAGCAUCA
B17: chr5:133537698:133537699:-_ENSG00000113575_ENST00000481195|hu_mus|FALSE|FALSE (ssRNA)
RNA: GGGAGUUCUACAGUCCGACGAUCGCUCUCGUGAUUCCCUCGGAGUAUGGUGAUGCGCUCUCGGUAACGAACCUUAAGAGCUACAAGCAGUGUAACUGUUUCAACAGAGUAAUAUCCUCUGUCCACAUAGUCUCCCAUAAACAGCAACAGAGGAUUGAGCAUCA
B18: chr7:129114946:129114947:-_ENSMUSG00000034951_ENSMUST00000057576|mus_hu|motif|central (ssRNA)
RNA: GGGAGUUCUACAGUCCGACGAUCAUCAACAAGCAUCAUUAAGCUGUUCUGCAUACCUGUUAGCUUGGCAGAAAUCACAGCGGUGUCCUGAGUCUUAAAUGUCUCCUCAAUAUCGGCGCUCAACGUGCUCCACUUAUCUGCUUCCAACAGAGGAUUGAGCAUCA
B19: chr2:179515052:179515053:+_ENSMUSG00000000305_ENSMUST00000000314|mus_hu|mus_mus_mus_hu_False|28_108 (ssRNA)
RNA: GGGAGUUCUACAGUCCGACGAUCGCUUUCCCGCGCAGUCACCGUGAACGCCACCUGCUCGGAGGGGACCUGCAGCUCCCGGGUGGCGAAGACUGUCCCAUCUGCCCCGACUUUGAAGUCCAUGCUGUUGGUCUCAUAUUGUGUCAACAGAGGAUUGAGCAUCA
B20: chr22:38881817:38881818:-_ENSG00000100201_ENST00000396821|hu_mus|FALSE|FALSE (ssRNA)
RNA: GGGAGUUCUACAGUCCGACGAUCUAAUUAUAGACUGGAUCUUUUGGGUGGGCAGAAGAAACCUGGCAGUGAAAUUUUAACUAUCUGCAUUAAAAAAAGAUAAACCGUAAUGGUUGAGAAAAGAAAAAAUAAAAAUGAAAAGGUCAACAGAGGAUUGAGCAUCA
B21: chr1:109605286:109605287:-_ENSG00000197780_ENST00000461096|hu_mus|hu_hu_hu_mus_True|58_108 (ssRNA)
RNA: GGGAGUUCUACAGUCCGACGAUCAAGAACAAUAACAACAUUCAGUAACCUCUUUAAAUGCAAUUAUCCUUAUUAUAAACUAAGGGCAAUAAUAAUUUAAUACCGUAAGUGAACUACACACAAAGCCUGAACCGCGAAAAUGGUCAACAGAGGAUUGAGCAUCA
B22: chr22:38881817:38881818:-_ENSG00000100201_ENST00000396821|hu_mus|motif|central (ssRNA)
RNA: B20 RNA with U81G, A82G
B23: 110384571_110384691_763_CDS_ENSG00000138802_ENST00000265175|human|control|control (ssRNA)
RNA: GGGAGUUCUACAGUCCGACGAUCUCCUGAAAGACUUUGCUGCUGGUGGUGCUGUUGUGAUGGUAGAGGUGGAAGUGGCGAUGGAUGGCUGAUAGCUGUAUUUUGACCAGAGAAUGAAUUAUCUUUAACUGGCCUAACAGUCGGCAACAGAGGAUUGAGCAUCA

Target: T1, UNK ZnF1-3
Assay: nsRBNS (natural sequence RNA bind-n-seq); RBNS binding buffer (assumed for nsRBNS): 25 mM Tris pH 7.5, 150 mM KCl, 3 mM MgCl2, 0.01% Triton X-100, 500 ug/ml BSA, 20 U/ml SUPERase-In, 4 C; UNK is unkempt and MSI1 is Musashi-1; names of the RNAs are library labels; protein concentration not given here; high values mean tight binding

| Binder | binding signal [enrichment R] |
| --- | --- |
| B1 | 0.824 |
| B2 | 0.892 |
| B3 | 0.828 |
| B4 | 0.364 |
| B5 | 1.44 |
| B6 | 1.16 |
| B7 | 1 |
| B8 | 0.695 |
| B9 | 0.987 |
| B10 | 0.788 |
| B11 | 1.74 |
| B12 | 5.86 |
| B13 | 1.21 |
| B14 | 4.73 |
| B15 | 0.578 |
| B16 | 0.495 |
| B17 | 0.691 |
| B18 | 0.781 |
| B19 | 0.727 |
| B20 | 6.63 |
| B21 | 1.22 |
| B22 | 8.6 |
| B23 | 1.16 |
